Consider 29 compounds from PubChem BioAssay (NCI).

The panel holds about 83,000 compounds, 20% with a hit somewhere; the sample as a whole holds those more often.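 Results are percent growth after 48 hours of single-concentration exposure. 100 means growth as in untreated cells, lower positive values show inhibition; negative values down to -100 show cell death.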 A number with no mark means an inactive call. The source made the active and inactive calls. Rule for the calls: active = growth percent below 10; inactive = the rest.

What all share (experiment): NCI-60 one-dose screen, 48 h (100 = growth as untreated, 0 = no growth, -100 = all killed)
Common to all, as to settings: 10 µM unless noted

The subject of test [1] is T-47D breast.
Test [2] concerns BT-549 breast.
Test [3] has as its system MDA-MB-435 melanoma.
The test system of test [4] is SW-620 colon.
The subject of test [5] is MCF7 breast.
Test [6] relates to HCT-116 colon.
Test [7] has as its system HCC-2998 colon.
Test [8] relates to KM12 colon.

Take `CCCN=C(N)c1ccc(NC(=O)c2ccc(C(=O)Nc3ccc(C(N)=NCCC)cc3)cc2)cc1`: the growth in test [1] was 77.6%; in test [2], 93.9%; in test [3] it was 90.2%; in test [4], 104%; in test [5], 87.8%; in test [6], 92.2%. Moreover, the growth in test [7] was 109%; in test [8], 95.5%.
As for `COc1ccc(Cn2nc(-c3cc(OC)c(OC)c(OC)c3)c3c2CCc2cnoc2-3)cc1OC`, the growth in test [1] was 65.8%; in test [2], 61.1%; in test [3], -7.19% (active); in test [4] it was 48%; in test [5], 29.8%; in test [6] it was 46.6%. For the same compound, the figures for the growth in test [7] and in test [8] were 70.5% and 54%, respectively.
Consider `COc1ccc(C(O)c2cc3c(N)c(C(=O)Nc4cccc(Br)c4C)sc3nc2C)cc1` (configuration not stated), for which the growth was 51.8% in test [1]; 42.3% in test [2]; 8.91% (active) in test [3]; 25.9% in test [4]; 22.1% in test [5]; 13.2% in test [6]. The growth in test [7] is 16.2%; in test [8] it was 11.1%.
For the compound `Nc1c(C(=O)Nc2ccc(Cl)cc2)cc(-c2nc3ccccc3s2)c(=O)n1NS(=O)(=O)c1ccc(Cl)cc1`, the growth in test [1] was 92.9%; in test [2], 122%; in test [3], 99.8%; in test [4], 96.9%; in test [5], 84.2%; in test [6] it was 98.6%. Further, the growth in test [7] was 107%; in test [8], 99%.
Regarding `CC(=O)N1N=C(c2cccc(Nc3ccncc3)c2)CC1c1ccccc1` (configuration not stated), the growth in test [1] was 80.4%; in test [2], 58.2%; in test [3], 89.1%; in test [4], 93.6%; in test [5] it was 81.3%; in test [6], -24.4% (active). For the same compound, the growth in test [7] is 103%; in test [8], 101%.
As for `CC1(C)CN(c2cnc(C(=O)Nc3cc(F)cc4cccnc34)cn2)CCN1`, the growth was 44.3% in test [1]; 90.2% in test [2]; 85.9% in test [3]; 35.1% in test [4]; 9.21% (active) in test [5]; 11.4% in test [6]. The growth is 92.2% in test [7] and 91.7% in test [8].
As for `Cc1cc(C(=O)Nc2ncnc3nc[nH]c23)no1`, the growth in test [1] is 103%; in test [2] it was 106%; in test [3], 102%; in test [4] it was 96.1%; in test [5] it was 93.3%; in test [6] it was 105%. In addition, the growth in test [7] was 104%; in test [8], 99.5%.
With `OC(c1ccccc1)c1ccccn1` (configuration not stated), the growth in test [1] was 87.4%; in test [2], 93.4%; in test [3] it was 104%; in test [4], 102%; in test [5], 102%; in test [6], 103%. For the same compound, the results for the growth in test [7] and in test [8] were 104% and 102%, respectively.
Consider `COc1ccc(C(=O)c2cc(C)c(OC)c(C)c2)c(OC)c1O`, for which the growth is 40.2% in test [1]; 8.49% (active) in test [2]; -40.3% (active) in test [3]; 22% in test [4]; 16.1% in test [5]; 1.83% (active) in test [6]. For the same compound, the growth was 16.8% in test [7] and 7.53% (active) in test [8].
Regarding `N#C/C(=C\c1ccc(Br)cc1)n1nnc2cccc(F)c21`, the growth in test [1] was 21.7%; in test [2], 17.6%; in test [3], -18% (active); in test [4] it was -48% (active); in test [5] it was 12.6%; in test [6], 2.67% (active). In addition, the values for the growth in test [7] and in test [8] were 19.2% and 7.22% (active), respectively.
For the compound `CC1(C)CN(Cc2ccccc2)CCN1Cc1ccccc1`, the growth is 100% in test [1]; 109% in test [2]; 104% in test [3]; 97.6% in test [4]; 114% in test [5]; 101% in test [6]. In addition, the growth is 106% in test [7] and 104% in test [8].
Turning to `COc1cc(/C=C/C(=O)c2ccc(Nc3ncnc4ccccc34)cc2)cc(OC)c1`, the growth in test [1] was 117%; in test [2] it was 26.9%; in test [3] it was -39.2% (active); in test [4], -66.1% (active); in test [5] it was 0.628% (active); in test [6], -87.3% (active). Also, the values for the growth in test [7] and in test [8] were -37.6% (active) and -49.8% (active), respectively.
Consider `COc1ccc2c(c1)OC13Oc4cc(OC)ccc4C=C1CCCC3=C2`, for which the growth is 44.7% in test [1]; 35% in test [2]; -10.4% (active) in test [3]; 16.6% in test [4]; 8.63% (active) in test [5]; 20% in test [6]. Moreover, the results for the growth in test [7] and in test [8] were 57.9% and -5.69% (active), respectively.
As for `O=C(OC(OC(=O)c1cc(Cl)cc(Cl)c1)c1cccc2ccccc12)c1ccccc1` (configuration not stated), the growth is 98.8% in test [1]; 113% in test [2]; 111% in test [3]; 97.1% in test [4]; 84.8% in test [5]; 93.1% in test [6]. For the same compound, the growth in test [7] was 83.4%; in test [8], 102%.
Regarding `Cc1cc2nc(-c3ccccc3)c(-c3ccccc3)nc2cc1C`, the growth in test [1] is 86.5%; in test [2] it was 97.5%; in test [3], 93%; in test [4] it was 99%; in test [5] it was 88.9%; in test [6], 91.4%. Also, the growth in test [7] and in test [8] was 104% each time.
Take `O=C(N/N=C/c1ccc(F)cc1)c1ccccc1Nc1cccc(C(F)(F)F)c1`: the growth in test [1] is 88.2%; in test [2] it was 105%; in test [3], 100%; in test [4] it was 96%; in test [5], 106%; in test [6], 111%. For the same compound, the growth in test [7] was 107%; in test [8], 91.4%.
With `C=C1C(=O)O[C@H]2[C@H]1CC/C(CNC(=O)/C=C/c1ccccc1F)=C\CC[C@@]1(C)O[C@@H]21`, the growth was -0.591% (active) in test [1]; -6.02% (active) in test [2]; 23.1% in test [3]; -54.3% (active) in test [4]; -12.3% (active) in test [5]; -34.9% (active) in test [6]. The growth in test [7] is 50.4%; in test [8] it was 74.2%.
Take `COc1ccccc1N1CCN(C(=O)c2ccc3nc(NC(=O)c4ccc(NCCc5ccccc5)c([N+](=O)[O-])c4)sc3c2)CC1`: the growth is 73.2% in test [1]; 80.3% in test [2]; 89.4% in test [3]; 75.1% in test [4]; 70.8% in test [5]; 57.7% in test [6]. Also, the values for the growth in test [7] and in test [8] were 110% and 79%, respectively.
`O=C1/C(=C\c2cn(Cc3ccccc3)c3ccc(Br)cc23)c2ccccc2N1c1c(Cl)cccc1Cl`: the growth was 94.5% in test [1]; 106% in test [2]; 105% in test [3]; 108% in test [4]; 96.7% in test [5]; 94.7% in test [6]. The growth was 106% in test [7] and 104% in test [8].
`COc1ccc(-c2nc(SC)nc(N3CCOCC3)c2C#N)cc1`: the growth is 72.9% in test [1]; 83.7% in test [2]; 99.3% in test [3]; 103% in test [4]; 90.6% in test [5]; 103% in test [6]. Also, the growth in test [7] is 99.7%; in test [8], 99.9%.
On to `Cc1ccc(C2CC(c3cccc(Nc4ccncc4)c3)=NN2c2ccc(Cl)cc2)cc1` (configuration not stated), for which the growth in test [1] was -47.9% (active); in test [2] it was 96.5%; in test [3] it was -84.7% (active); in test [4], -46.9% (active); in test [5] it was -73.4% (active); in test [6], -80.1% (active). Also, the figures for the growth in test [7] and in test [8] were -93.4% (active) and -89.3% (active), respectively.
Turning to `CC1(C)[C@H](O)CC[C@]2(C)[C@@H]1CC[C@@]13C[C@@H](CC[C@H]12)[C@@](O)(CO)C3`, the growth in test [1] was 105%; in test [2] it was 90.3%; in test [3], 107%; in test [4], 108%; in test [5], 99.3%; in test [6], -70.1% (active). The growth in test [7] was 105%; in test [8], 116%.
For the compound `COc1ccc(C(=O)c2cc3c(N)c(C(=O)Nc4cccc(Cl)c4C)sc3nc2C)cc1`, the growth in test [1] was 40.9%; in test [2] it was 36.9%; in test [3] it was -6.97% (active); in test [4], 23.2%; in test [5] it was 19.4%; in test [6], 7.35% (active). Besides, the growth in test [7] was 17.1%; in test [8], 10.6%.
For `C(=C\c1n(Cc2ccc3ccccc3c2)c(-c2ccccc2)c(-c2ccccc2)[n+]1Cc1ccc2ccccc2c1)/c1ccccc1`, the growth was -74.8% (active) in test [1]; -83.2% (active) in test [2]; -92% (active) in test [3]; -86.9% (active) in test [4]; -64.1% (active) in test [5]; -80.9% (active) in test [6]. Also, the growth in test [7] is -91.4% (active); in test [8] it was -83.5% (active).
For the compound `CCOC(=O)N1CCc2c(sc3nc4nc[nH]n4c(=O)c23)C1`, the growth in test [1] is 88.9%; in test [2], 95.8%; in test [3], 103%; in test [4], 102%; in test [5], 93.5%; in test [6], 95.7%. The results for the growth in test [7] and in test [8] were 98.6% and 97.1%, respectively.
Consider `COc1ccc(-c2nn(Cc3ccccc3)c3c2-c2oncc2CC3)cc1OC`, for which the growth in test [1] is 84.8%; in test [2] it was 92.7%; in test [3], 95.2%; in test [4], 118%; in test [5] it was 87.7%; in test [6] it was 107%. Also, the growth in test [7] is 107%; in test [8], 99.6%.
As to `O=C1Nc2c(ccc(Cl)c2Cl)/C1=C/c1ccc([N+](=O)[O-])cc1`, the growth in test [1] was 85.3%; in test [2], 87.4%; in test [3], 93%; in test [4], 100%; in test [5] it was 90.4%; in test [6], 76.9%. Moreover, the growth in test [7] is 108%; in test [8], 110%.
Consider `COc1cc(/C=N/NC(=O)c2ccccc2Nc2cccc(C(F)(F)F)c2)ccc1O`, for which the growth in test [1] was 55.6%; in test [2], 102%; in test [3] it was 81.4%; in test [4], 101%; in test [5] it was 83.9%; in test [6], 67.2%. Further, the growth in test [7] was 91.4%; in test [8], 79.5%.
For the compound `O=C(Nc1cccc(C2=NCCN2)c1)c1ccc(OCCCOc2ccc(C(=O)Nc3cccc(C4=NCCN4)c3)cc2)cc1`, the growth in test [1] is 18%; in test [2], 35.2%; in test [3], -72% (active); in test [4], 14.8%; in test [5], 0.803% (active); in test [6] it was 6.6% (active). Also, the growth in test [7] is -13.3% (active); in test [8], 14.2%.
